# Results from ChEMBL document CHEMBL1201862, “PubChem BioAssay data set” (2004).
# Out of some 400,000 compounds screened, about 2,100 (0.53%) were called active. About 14% were inconclusive and are not listed. This is one part of a sample in which actives are shown more often than they occur. No rule for the calls is given here.
# Molecular target: Ataxin-2 (Homo sapiens) (UniProt Q99700)
# Assay: qHTS for Inhibitors of ATXN expression.
# Assay type: functional
# Sequence of Ataxin-2 (Homo sapiens) (Q99700 whole entry): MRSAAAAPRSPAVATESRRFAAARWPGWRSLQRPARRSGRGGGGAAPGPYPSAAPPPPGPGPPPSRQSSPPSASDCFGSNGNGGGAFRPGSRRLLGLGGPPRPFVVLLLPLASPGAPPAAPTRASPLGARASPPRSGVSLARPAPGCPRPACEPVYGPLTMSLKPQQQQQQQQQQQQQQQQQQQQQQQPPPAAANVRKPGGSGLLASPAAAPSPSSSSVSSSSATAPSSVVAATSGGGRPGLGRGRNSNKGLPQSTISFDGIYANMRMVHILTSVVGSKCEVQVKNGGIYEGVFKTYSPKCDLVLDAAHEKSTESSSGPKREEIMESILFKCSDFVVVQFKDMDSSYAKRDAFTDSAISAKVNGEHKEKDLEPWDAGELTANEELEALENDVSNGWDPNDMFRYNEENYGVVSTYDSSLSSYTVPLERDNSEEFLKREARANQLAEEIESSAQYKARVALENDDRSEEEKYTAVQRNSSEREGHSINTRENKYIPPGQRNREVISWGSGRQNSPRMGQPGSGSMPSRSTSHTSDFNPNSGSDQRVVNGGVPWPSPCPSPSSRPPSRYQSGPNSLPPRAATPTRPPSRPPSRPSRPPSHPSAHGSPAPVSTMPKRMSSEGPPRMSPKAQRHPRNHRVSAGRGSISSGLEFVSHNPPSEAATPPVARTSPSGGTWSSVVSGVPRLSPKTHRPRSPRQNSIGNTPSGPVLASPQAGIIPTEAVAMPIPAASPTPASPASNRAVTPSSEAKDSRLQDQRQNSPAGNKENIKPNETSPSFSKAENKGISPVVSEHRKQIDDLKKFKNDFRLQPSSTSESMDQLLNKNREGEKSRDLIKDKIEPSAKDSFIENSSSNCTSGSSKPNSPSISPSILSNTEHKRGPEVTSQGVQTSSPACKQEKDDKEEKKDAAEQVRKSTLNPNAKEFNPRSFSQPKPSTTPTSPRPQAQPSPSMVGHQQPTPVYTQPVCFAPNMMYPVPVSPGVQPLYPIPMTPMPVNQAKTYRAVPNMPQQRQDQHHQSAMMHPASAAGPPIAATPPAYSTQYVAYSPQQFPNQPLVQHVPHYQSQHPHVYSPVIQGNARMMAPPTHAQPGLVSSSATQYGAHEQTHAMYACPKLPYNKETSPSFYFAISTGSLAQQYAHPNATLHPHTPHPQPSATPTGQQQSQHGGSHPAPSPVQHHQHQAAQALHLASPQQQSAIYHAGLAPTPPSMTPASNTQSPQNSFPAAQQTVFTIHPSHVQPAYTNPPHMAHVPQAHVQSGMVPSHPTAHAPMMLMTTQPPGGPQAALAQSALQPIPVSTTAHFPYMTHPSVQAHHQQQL
row,Compound,Potency
1,COC(C/C=C/C(=O)[C@H](C)OCc1ccccc1)OC,39.8 µM (active)
2,COCCn1c(=N)c(C(=O)NCC2CCCO2)cc2c(=O)n3ccccc3nc21 (configuration not stated),inactive
3,Cc1ccc(Nc2nc(N)nc(CCl)n2)cc1,4.74 µM (active)
4,COc1ccccc1C(=O)OCC(=O)NC(=O)NC1CCCC1,inactive
5,CCOC(=O)c1cc(-c2ccccc2)nc2nc(N3CCCCC3)sc12,inactive
6,CCOc1ccc2c(c1)/C(=C(\C(Cl)=C(Cl)Cl)[N+](=O)[O-])N2,inactive
7,FC(F)(F)c1cc(CCN2C(S)=NC[C@@H]2Cc2ccccc2)cc(C(F)(F)F)c1,39.8 µM (active)
8,COc1ccc(NC(=O)CCC(=O)NCc2ccco2)c([N+](=O)[O-])c1,inactive
9,COc1cc(OC)cc(C(=O)NCCCCNC(=O)c2cc(OC)cc(OC)c2)c1,inactive
10,CN(C)C(=O)c1coc2nc3ccccc3nc12,inactive
11,Cn1cc(C(=O)N/N=C/C(Br)=C/c2ccccc2)ccc1=O,15.8 µM (active)
12,Cc1nnc2ccc(-c3ccc(NC(=O)c4ccco4)cc3)nn12,inactive
13,CNC(=O)COC(=O)c1c2c(nc3ccccc13)CCC2,inactive
14,N=c1c(C(=O)NCCc2ccccc2)cc2c(=O)n3ccccc3nc2n1CC1CCCO1 (configuration not stated),inactive
15,CC(C)c1ccc2[nH]c(O)c(N=NC(=O)c3cccc(S(=O)(=O)Nc4cccc(Cl)c4)c3)c2c1,1.41 µM (active)
16,CC1=C/C(=N\OS(=O)(=O)c2ccccc2)C(C(C)C)=CC1=O,31.6 µM (active)
17,COC(=O)c1cscc1S(=O)(=O)Cc1ccccc1,inactive
18,O=C(Nc1nc2n(n1)C(c1ccc(Cl)cc1)C=C(c1ccccc1)N2)c1ccco1 (configuration not stated),inactive
19,COc1ccc(CN2COc3ccc4c(C)cc(=O)oc4c3C2)cc1,inactive
20,Cc1ccc(C)c(OCC(O)CN2CCC(Cc3ccccc3)CC2)c1 (configuration not stated),39.8 µM (active)
21,CCOC(=O)c1sc(NC(=O)c2nc3nc(C)cc(C(F)F)n3n2)c(C(=O)OC)c1C,inactive
22,COc1ccccc1NS(=O)(=O)c1ccc(C)c(NC(=O)c2c(C)noc2C)c1,inactive
23,COc1ccc(C(CCN(Cc2ccc(OC)c(OC)c2)C(=O)CCl)c2ccccc2)cc1 (configuration not stated),31.6 µM (active)
24,CCOC(=O)c1cc2c(=O)n3ccccc3nc2n(CC(C)C)/c1=N\C(=O)COc1ccc(Cl)cc1,inactive
25,Cc1ccc(Nc2nc(-c3sc(C)nc3C)cs2)cc1,inactive
26,Cc1ccc2sc(N(CCCN(C)C)C(=O)c3ccc(S(=O)(=O)N(C)C4CCCCC4)cc3)nc2c1C,25.1 µM (active)

row,Compound,Potency
1,Cc1cc(/C=C2\NC(=S)NC2=O)c(C)n1-c1cccnc1,inactive
2,CCN1C(=O)c2cccc3c(S(=O)(=O)N4CCC(C)CC4)ccc1c23,inactive
3,COc1ccc(OC)c([N+](=O)[O-])c1C(N)=O,inactive
4,COc1cc(/C=C/C(=O)N2C(=O)c3cccc(N)c3C2=O)cc(OC)c1OC,inactive
5,CCN(C(=O)C(C)N1C(=O)/C(=C/c2ccco2)SC1=S)C1CCS(=O)(=O)C1 (configuration not stated),28.2 µM (active)
6,O=C(Nc1ccc(S(=O)(=O)Nc2nccs2)cc1)c1nn(-c2ccccc2)ccc1=O,inactive
7,CCOC(=O)c1c(CC(C)C)csc1/N=C/C1C(=O)CCCC1=O,inactive
8,O=C(CCC(=O)N/N=C/c1cc(Cl)cc(Cl)c1O)NCc1ccccc1,inactive
9,O=C(OC12CC3CC(CC(C3)C1)C2)c1ccc(NCc2cc(O)ccc2O)cc1,8.44 µM (active)
10,Cn1c(=O)c2c(nc(Sc3ncnn3CC(=O)N3CCOCC3)n2C)n(C)c1=O,inactive
11,O=C1C=C(Nc2cccnc2)c2ccccc2C1=O,39.8 µM (active)
12,NNc1nc2cccnc2n(CCNc2ncc(C(F)(F)F)cc2Cl)c1=O,inactive
13,COc1ccc(OC)c(N/C=C/C(=O)c2ccc(OC)c(OC)c2)c1,inactive
14,O=C(Nc1ccc(F)cc1)c1ccc2nc(O)c(O)nc2c1,inactive
15,Cn1c(SC2=CS(=O)(=O)c3ccccc32)nc2ccccc21,15.8 µM (active)
16,Cn1cc(/C=C2\SC(=S)N(NC(=O)c3ccccc3)C2=O)c2ccccc21,inactive
17,CCCn1nc(NC(=O)c2ccco2)c2cc3ccccc3nc21,inactive
18,COc1cccc(-c2nnc(NC(=O)c3ccc(Cl)s3)o2)c1,25.1 µM (active)
19,O=C(Nc1ccc(Cl)cc1)/C(=C/c1cccc(O)c1)c1nc2ccccc2s1,12.6 µM (active)
20,CCOC(=O)c1cc2c(=O)n3ccccc3nc2n(CCCOC)/c1=N\C(=O)c1ccncc1,inactive
21,Cc1ccc(C(C(=O)NCC2CCCO2)N(C(=O)c2snc(C(N)=O)c2N)c2ccccc2F)o1 (configuration not stated),inactive
22,CCc1cc2c(-c3ccccc3)cc(=O)oc2c2c1OCN(Cc1ccc(F)cc1)C2,inactive
23,O=C(NCc1ccc2c(c1)OCO2)c1ccc(Cl)s1,inactive
24,Cc1ccc(/C=N/NC(=O)c2cc3c(s2)CCCC3)o1,inactive
25,Cc1ccc2nc(NCCC(=O)O)nc(-c3ccccc3)c2c1,inactive
26,Cc1cccc(Cn2ncc(Cl)c(Cl)c2=O)c1,39.8 µM (active)

row,Compound,Potency
1,O=C(NCc1ccc(Cl)c(Cl)c1)C1CCCC1,inactive
2,CNC[C@@H](CC1CCCCC1)NC[C@H](CC(C)C)NCCc1cccc(C(F)(F)F)c1,15.8 µM (active)
3,Nc1c(C(=O)NCCN2CCOCC2)c2nc3ccccc3nc2n1-c1cccc(F)c1,inactive
4,Cc1ccc(-c2nc(Nc3ccc(N4CCOCC4)cc3)c3ccccc3n2)cc1,inactive
5,CCc1ccc(-c2cc(C(=O)NN3CCOCC3)c3ccccc3n2)s1,inactive
6,CCN(CC)CCCNC(=O)c1cc2c(-c3ccc(Cl)cc3)nn(C)c2s1,17.8 µM (active)
7,CCN(c1ccccc1)c1nc(=O)c2cccnc2s1,inactive
8,COc1cccc(CNC(=O)CCS(=O)(=O)c2ccccc2Cl)c1,inactive
9,COc1ccccc1C1C2=C(CCCC2=O)N(CC(=O)O)C2=C1C(=O)CCC2,inactive
10,N#CC1=C(N)Oc2cc(N)ccc2C1c1ccccc1F (configuration not stated),inactive
11,COc1cnc(-c2ccccc2)nc1Oc1ccc(Cl)cc1C,inactive
12,O=C(CSc1ccccc1)N1CCN(C(=O)c2ccco2)CC1,inactive
13,CCN1/C(=C/c2ccc3cc(C)ccc3[n+]2CC)Sc2ccccc21,14.1 µM (active)
14,COc1ccc(C(=O)N/N=C/c2cc3ccccc3nc2O)cc1,inactive
15,Cc1cccn2c(=O)c3cc(C#N)c(=O)n(Cc4cccnc4)c3nc12,inactive
16,O=C(Cn1ncc(Cl)c(Cl)c1=O)NCC1CCCCC1,31.6 µM (active)
17,COC(=O)c1ccc(CSc2cc(C)c3ccccc3n2)o1,inactive
18,C=CCN(CC=C)C(=O)c1ccc(OC2CCN(S(=O)(=O)N(C)C)CC2)cc1,inactive
19,COc1ccc(CN2COc3ccc4c(-c5ccccc5)cc(=O)oc4c3C2)cc1OC,inactive
20,CCCCCCN1C[C@H](n2cc(-c3ccc(F)cc3)nn2)[C@@H](O)C[C@@H]1c1ccc(Cl)cc1,22.4 µM (active)
21,CCCCc1c(-c2ccc(OC)c(OC)c2)ncn1CCc1ccccc1OC,22.4 µM (active)
22,Cn1cc(CN2CCC(n3nccc3NC(=O)c3ccc4c(c3)OCO4)CC2)cn1,inactive
23,O=C(N/N=C/c1sc2ccccc2c1O)c1cccc2ccccc12,inactive
24,C=C1CC2(CC(c3ccccc3)OC(c3ccccc3)C2)OC1=O (configuration not stated),39.8 µM (active)
25,O=C(Nc1cccc(Cl)c1)Nc1nnc(-c2ccncc2)s1,12.6 µM (active)
26,Cc1ccc(OCC(=O)Nc2ccc(CN3CCOCC3)cc2)cc1C,inactive

row,Compound,Potency
1,COc1cc(C(=O)N/N=C/c2sc(N3CCOCC3)nc2-c2ccccc2)cc(OC)c1OC,inactive
2,CCC(=O)OCCNc1cc(Sc2nccn2C)c2nonc2c1[N+](=O)[O-],35.5 µM (active)
3,COc1ccccc1C1c2[nH]c3ccccc3c2CCN1Cc1cnc(C)s1 (configuration not stated),inactive
4,O=C(Nc1ccccc1F)C(=Cc1sc(N2CCOCC2)nc1-c1ccccc1)C(=O)Nc1ccccc1F,inactive
5,Cc1ccc(C2C=C(c3ccc(F)cc3)Nc3nc(CCCO)nn32)cc1 (configuration not stated),inactive
6,COc1cccc(Cn2cccc(NC(=O)Nc3ccccc3C)c2=O)c1,inactive
7,O=C(Nc1ccc(C(=O)NCCCN2CCN(c3ccc(F)cc3)CC2)cc1)C1=CSCCO1,inactive
8,O=C(NCc1ccco1)c1cc(NS(=O)(=O)c2cccc([N+](=O)[O-])c2)ccc1O,inactive
9,CCOC(=O)c1nnn(-c2nonc2N)c1-c1ccc(Br)cc1,inactive
10,COc1ccc(-c2nn(-c3ccccc3)cc2/C=C(\CC(=O)O)c2nc3ccccc3s2)cc1OC,inactive
11,COc1cc(C(=O)N2C(=O)c3cccc(N)c3C2=O)cc(OC)c1OC,inactive
12,O=C(NCCOc1ccccc1Cl)C(=O)c1c[nH]c2ccccc12,inactive
13,COc1ccc2oc(=O)c(-c3nnc(N)s3)cc2c1,inactive
14,Cc1ccc(-n2cc(CNCCCN3CCCC3=O)c(-c3ccc(F)cc3)n2)cc1,25.1 µM (active)
15,CN(C)C(CNc1ccc(S(C)(=O)=O)cc1[N+](=O)[O-])c1ccccc1 (configuration not stated),inactive
16,Cc1ccc(-c2nc(N/N=C/c3cccc([N+](=O)[O-])c3)c3ccccc3n2)cc1,39.8 µM (active)
17,COc1ccc(CNC(=O)COC(=O)c2ccc(C)c(S(=O)(=O)N3CCOCC3)c2)cc1OC,inactive
18,O=C(NCc1ccco1)c1cc2ccc(O)cc2oc1=O,inactive
19,COc1cccc(CNC(=O)CCCc2nnc3n(C)c(=O)c4sccc4n23)c1,inactive
20,C=CCN1C(=O)[C@@H]2Cc3c([nH]c4ccccc34)C(c3cc(OC)c(OC)c(OC)c3)N2C1=S (some centres not stated),inactive
21,CC(C)OCCCN(C)C1CCN(S(=O)(=O)c2ccc(-c3cc(C(F)(F)F)no3)s2)CC1,inactive
22,C=CCN(CC=C)C(=S)NC(=O)c1ccc(-c2ccccc2)cc1,25.1 µM (active)
23,CCOC(=O)C1C(=O)C=C(c2ccc(NS(C)(=O)=O)cc2)CC1c1ccco1 (configuration not stated),inactive
24,Cc1c(CCC(=O)NC2CC2)c(=O)oc2c(C)c(O)ccc12,inactive
